From PubChem BioAssay (NCI) come the findings set out here.

Test systems include SR leukemia; RPMI-8226 leukemia; OVCAR-8 ovarian; OVCAR-5 ovarian; OVCAR-4 ovarian; SK-OV-3 ovarian; IGROV1 ovarian; OVCAR-3 ovarian; HS 578T breast; NCI/ADR-RES ovarian; T-47D breast; BT-549 breast; MDA-MB-435 melanoma; SW-620 colon; MCF7 breast; HCT-116 colon; HCC-2998 colon; KM12 colon.
Holding throughout (assay): NCI-60 one-dose screen, 48 h (100 = growth as untreated, 0 = no growth, -100 = all killed)
Holding throughout (settings): 10 µM unless noted

Compounds without any hit were thinned out: in the full panel of roughly 83,000, 20% have a hit.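 Treatment: one concentration, 48 hours, 96-well format. Scoring: percent growth, with anything below 10 considered active.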 Values without a mark were called inactive. Calls of active or inactive are those of the source.

With `NNC(=O)CSc1nc2scc(-c3ccccc3)c2c(=O)n1-c1ccccc1`, the growth was 83% in the test with SR leukemia; 109% with RPMI-8226 leukemia; 123% in the test on OVCAR-8 ovarian; 98% with OVCAR-5 ovarian; 92.8% in the test on OVCAR-4 ovarian; 120% with SK-OV-3 ovarian. The growth with IGROV1 ovarian was 102%; in the test with OVCAR-3 ovarian it was 99.5%; in the test with HS 578T breast, 89.2%; with NCI/ADR-RES ovarian it was 103%; with T-47D breast, 104%; in the test with BT-549 breast it was 131%. Further, the growth in the test with MDA-MB-435 melanoma is 121%; with SW-620 colon it was 112%; in the test on MCF7 breast, 97.8%; with HCT-116 colon, 91.9%; in the test with HCC-2998 colon, 84.2%; in the test with KM12 colon, 108%.
`COc1ccc(-c2cc(-c3ccc(OC)cc3)c3sc(=O)[nH]c3n2)cc1`: the growth with SR leukemia was 98.1%; in the test with RPMI-8226 leukemia, 85.3%; in the test on OVCAR-8 ovarian it was 82.4%; with OVCAR-5 ovarian it was 101%; in the test on OVCAR-4 ovarian, 95.6%; in the test with SK-OV-3 ovarian, 92.8%. Further, the growth with IGROV1 ovarian was 84.4%; in the test with OVCAR-3 ovarian, 101%; in the test on HS 578T breast, 67.7%; in the test with NCI/ADR-RES ovarian, 92.2%; with T-47D breast, 78.6%; in the test on BT-549 breast, 92.9%. Also, the growth was 107% in the test on MDA-MB-435 melanoma; 95.9% in the test with SW-620 colon; 87.4% in the test with MCF7 breast; 96.8% in the test on HCT-116 colon; 98.7% with HCC-2998 colon; 93.9% with KM12 colon.
Take `CCCCCCCOc1cccc(/C=C2\N=C3SCCCN3C2=O)c1`: the growth in the test with SR leukemia was 105%; in the test on RPMI-8226 leukemia, 91.7%; in the test with OVCAR-8 ovarian, 102%; in the test with OVCAR-5 ovarian, 115%; with OVCAR-4 ovarian it was 85.6%; in the test with SK-OV-3 ovarian, 107%. The growth with IGROV1 ovarian is 98.7%; in the test with OVCAR-3 ovarian, 90.6%; with HS 578T breast, 109%; in the test on NCI/ADR-RES ovarian, 97%; with T-47D breast, -15.5% (active); in the test with BT-549 breast, 100%. Further, the growth was 100% in the test on MDA-MB-435 melanoma; 99.3% with SW-620 colon; 92.1% with MCF7 breast; 88.6% with HCT-116 colon; 110% with HCC-2998 colon; 85.8% in the test with KM12 colon.
In the case of `COc1cc(C2CC(c3cccc(Nc4ccnc5cc(Cl)ccc45)c3)=NN2C=O)cc(OC)c1OC` (stereo unspecified), the growth is 4.97% (active) in the test with SR leukemia; 21% in the test on RPMI-8226 leukemia; 23.2% in the test on OVCAR-8 ovarian; 41.6% in the test with OVCAR-5 ovarian; -16.7% (active) in the test with OVCAR-4 ovarian; 0.586% (active) in the test on SK-OV-3 ovarian. The growth with IGROV1 ovarian is 40.6%; in the test with OVCAR-3 ovarian, -81.2% (active); in the test with HS 578T breast, -20.1% (active); with NCI/ADR-RES ovarian, 5.17% (active); with T-47D breast, -4.07% (active); in the test with BT-549 breast it was -36% (active). In addition, the growth in the test with MDA-MB-435 melanoma is -68.1% (active); with SW-620 colon, 13.1%; in the test with MCF7 breast, 2.77% (active); in the test with HCT-116 colon it was 7.38% (active); in the test with HCC-2998 colon, 37.4%; in the test with KM12 colon, 9.52% (active).
Turning to `O=C(Nc1ccc(Cl)cc1)c1cc(-c2ccc(Cl)cc2)c2sc(=O)[nH]c2n1`, the growth in the test with SR leukemia is 2% (active); with RPMI-8226 leukemia it was -6.18% (active); in the test with OVCAR-8 ovarian, 4.75% (active); in the test with OVCAR-5 ovarian it was 32%; with OVCAR-4 ovarian it was 13%; in the test with SK-OV-3 ovarian, -24.3% (active). In addition, the growth with IGROV1 ovarian is 28.1%; with OVCAR-3 ovarian, 1.82% (active); in the test with HS 578T breast, -14.4% (active); in the test on NCI/ADR-RES ovarian it was 5.64% (active); in the test with T-47D breast, -22.8% (active); in the test on BT-549 breast, 1.28% (active). For the same compound, the growth was 7.39% (active) with MDA-MB-435 melanoma; 8.1% (active) with SW-620 colon; 0.758% (active) in the test on MCF7 breast; 0.269% (active) in the test on HCT-116 colon; 19.1% in the test with HCC-2998 colon; 4.21% (active) in the test with KM12 colon.
Regarding `CCOC(=O)c1cc(N)nc2ccccc12`, the growth in the test on SR leukemia was 102%; in the test with RPMI-8226 leukemia, 106%; in the test with OVCAR-8 ovarian it was 108%; in the test on OVCAR-5 ovarian, 109%; with OVCAR-4 ovarian it was 109%; in the test with SK-OV-3 ovarian, 101%. Also, the growth in the test on IGROV1 ovarian is 120%; in the test with OVCAR-3 ovarian, 109%; in the test with HS 578T breast, 82.7%; with NCI/ADR-RES ovarian, 104%; with T-47D breast, 93.7%; in the test on BT-549 breast, 105%. Moreover, the growth in the test with MDA-MB-435 melanoma is 108%; in the test on SW-620 colon, 91.8%; in the test with MCF7 breast it was 107%; with HCT-116 colon, 102%; with HCC-2998 colon, 111%; in the test with KM12 colon, 98.4%.
With `O=C(NNC(=O)c1cccc(Cl)c1)c1ccccc1`, the growth is 85.8% with SR leukemia; 101% in the test on RPMI-8226 leukemia; 106% in the test on OVCAR-8 ovarian; 103% with OVCAR-5 ovarian; 103% in the test on OVCAR-4 ovarian; 114% in the test with SK-OV-3 ovarian. The growth was 115% in the test on IGROV1 ovarian; 115% with OVCAR-3 ovarian; 105% in the test on HS 578T breast; 111% in the test with NCI/ADR-RES ovarian; 103% in the test on T-47D breast; 111% in the test on BT-549 breast. The growth in the test on MDA-MB-435 melanoma was 103%; with SW-620 colon, 106%; in the test on MCF7 breast, 105%; in the test on HCT-116 colon it was 107%; in the test with HCC-2998 colon, 105%; in the test on KM12 colon, 111%.
